Only some compounds are listed: those with a hit (about 2.3% of all), similar ones and a draw of the others.
Bim-Mcl-1 = inhibitors of Bim peptide binding to Mcl-1, primary screen, biochemical, bead-based flow cytometry, multiplex; Induced myeloid leukemia cell differentiation protein Mcl-1 (Homo sapiens), Q07820; Bim peptide-Mcl-1 binding; inhibition, % at 10 µM; actives 0.1% (n = 190,000); in the data active = inhibition above about 40%
Mcl1-Noxa inh = Mcl-1/Noxa binding inhibitors, primary screen, biochemical, TR-FRET, 1536-well; Induced myeloid leukemia cell differentiation protein Mcl-1 (Homo sapiens), Q07820; actives 1.5% (n = 220,000); inhibition, % at 21.7 µM; TR-FRET Mcl-1/Noxa peptide binding, 2 h; AID 1022, 2008;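 active = compounds that cut the protein-peptide binding signal by more than 50% relative to plate controls in a single-dose test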;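 note: His-tagged Mcl-1 with rhodamine Noxa BH3 peptide and terbium anti-His antibody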
MCL1 BIM primary = inhibitors of MCL1 binding to BIM-BH3, primary screen, biochemical, fluorescence polarization. actives 0.68% (n = 320,000). GST-MCL1 / FITC-Bim-BH3 fluorescence polarization. inhibition, % at 10.9 µM. AID 2057, 2009;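 active = inhibition above the mean inhibition of all tested compounds plus 3 SD, set per campaign, cut at about 40% in these data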;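 note: higher means more loss of mP so more displacement of Bim peptide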
BCLXL inh = inhibitors of human Bcl-xL, primary screen, biochemical, fluorescence polarization, HTS. GST-Bcl-xL / FITC-Bim BH3 peptide fluorescence polarization. actives 0.7% (n = 320,000). Bcl-2-like protein 1 (Homo sapiens), Q07817. AID 2129, 2009. inhibition, % at 10.9 µM;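 active = inhibition above the mean of all tested compounds plus 3 SD, cutoff set per campaign, cut at about 30% in these data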;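 note: inhibitors lower millipolarization by displacing the labeled peptide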
Target sequence (Q07817 whole entry, looked up): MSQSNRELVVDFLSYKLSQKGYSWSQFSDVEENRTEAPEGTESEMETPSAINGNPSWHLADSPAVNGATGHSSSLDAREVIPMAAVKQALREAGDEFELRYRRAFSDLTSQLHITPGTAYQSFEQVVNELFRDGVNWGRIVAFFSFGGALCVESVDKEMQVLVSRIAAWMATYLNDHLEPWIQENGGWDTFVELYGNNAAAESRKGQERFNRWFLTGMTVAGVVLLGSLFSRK
GLD-1 RNA inh = GLD-1/TGE RNA complex disruptors, primary screen, biochemical, fluorescence polarization; purified GLD-1 + fluorescein TGE RNA; actives 0.44% (n = 320,000); inhibition, % at 5.96 µM;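 active = percent inhibition above a per-plate cutoff, the plate mean of test compounds plus 3 SD, cut at about 30% in these data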
Target sequence (Q17339 whole entry, looked up): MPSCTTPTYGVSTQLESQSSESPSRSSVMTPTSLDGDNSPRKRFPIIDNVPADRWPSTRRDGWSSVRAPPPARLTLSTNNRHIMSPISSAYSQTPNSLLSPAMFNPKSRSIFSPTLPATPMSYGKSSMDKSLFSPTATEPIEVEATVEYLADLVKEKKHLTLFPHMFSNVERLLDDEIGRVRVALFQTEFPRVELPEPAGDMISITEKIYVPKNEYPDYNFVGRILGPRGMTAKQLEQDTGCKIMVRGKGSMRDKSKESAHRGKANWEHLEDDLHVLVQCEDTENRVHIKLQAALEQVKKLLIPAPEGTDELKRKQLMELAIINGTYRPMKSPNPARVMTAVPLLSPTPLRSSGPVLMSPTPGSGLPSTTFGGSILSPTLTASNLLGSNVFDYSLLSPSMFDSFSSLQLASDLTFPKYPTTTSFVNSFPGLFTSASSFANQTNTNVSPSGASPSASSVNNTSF
Mcl1-Bid inh = Mcl-1/Bid binding inhibitors, primary screen, biochemical, TR-FRET, 1536-well | Induced myeloid leukemia cell differentiation protein Mcl-1 (Homo sapiens), Q07820 | TR-FRET Mcl-1/Bid-Dy647 peptide binding | inhibition, % at 21.7 µM | actives 0.97% (n = 220,000);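 active = compounds that cut the binding signal by more than half at the single screening dose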;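 note: His-tagged Mcl-1 with europium anti-His antibody binding Bid BH3 peptide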
Of the large screens only hits and unclear results are named; the others gave an inactive call.

COc1ccc(NC(=O)c2ccc(Cl)nc2)cc1S(=O)(=O)N1CCOCC1	none (no result: Bim-Mcl-1, Mcl1-Noxa inh, Mcl1-Bid inh)
Cc1ccc(C)c(S(=O)(=O)N2CCN(CC(=O)N3CCc4ccccc4C3)CC2)c1	Mcl1-Bid inh 62.4
O=C(NN1C(=O)C2C(C1=O)C1C=CC2C12CC2)c1ccc(Cl)cc1 (stereo unspecified)	Mcl1-Bid inh 100 (no result: Bim-Mcl-1)
COc1cc(/C=C/C(=O)c2ccc(NS(=O)(=O)c3ccc(C)cc3)cc2)cc(OC)c1O	Mcl1-Noxa inh 56.0
CC(C)CCNC(=O)Cc1csc(-c2ccccc2)n1	none
Cc1ccc(C2C3=C(CCCC3=O)Nc3[nH]c(=S)[nH]c(=O)c32)cc1 (stereo unspecified)	none
Cc1c(C(=O)NCC2COc3ccccc3O2)oc2ccc(S(=O)(=O)N(C)C3CCCCC3)cc12 (stereo unspecified)	none
N#CC1=C(N)C(C#N)(C#N)[C@H](c2cccnc2)[C@H]2CN(C(=O)OCc3ccccc3)CC=C12	none
CC(C)c1ccc(/C=C2\SC(=O)N(CC(=O)NC3C=CS(=O)(=O)C3)C2=O)cc1 (stereo unspecified)	none (no result: Bim-Mcl-1, Mcl1-Noxa inh, Mcl1-Bid inh)
O=C(CSc1ccc(-c2ccco2)nn1)c1cccc([N+](=O)[O-])c1	MCL1 BIM primary 66
O=S(=O)(Nc1cc2nc3ccccc3nc2n1Cc1ccccc1)c1ccc(Cl)cc1	GLD-1 RNA inh 40
Cc1ccc(C2C(C(=O)c3cc4ccccc4o3)=C(O)C(=O)N2CCN2CCOCC2)o1 (stereo unspecified)	Mcl1-Bid inh 51
O=C(O)c1ccccc1NS(=O)(=O)c1ccc(NNC(=S)Nc2ccc(OC(F)F)cc2)c([N+](=O)[O-])c1	Mcl1-Noxa inh 112, Mcl1-Bid inh 95 (no result: MCL1 BIM primary, BCLXL inh, GLD-1 RNA inh)
O=C(N/N=C/c1cccc(F)c1)c1c(O)c2ccccc2[nH]c1=O	Mcl1-Noxa inh 64, Mcl1-Bid inh 51
COc1cccc2[nH]c3c(N4CCc5ccccc5C4)ncnc3c12	Mcl1-Noxa inh 62 (no result: Bim-Mcl-1)
CCCCOc1ccc2c(c1)C(=O)c1cc(O)ccc1-2	GLD-1 RNA inh 139
COc1ccc(CCNc2ncnc3c2[nH]c2cc(OC)c(OC)cc23)cc1OC	Mcl1-Noxa inh 65.7 (no result: Bim-Mcl-1)
CC(C)(C)c1ccc(C(=O)c2c[nH]c(C(=O)NCc3cccs3)c2)cc1	none
COc1ccc(C(=O)Nc2ccc(O)c3ccccc23)cc1OC	none (no result: Bim-Mcl-1, Mcl1-Noxa inh, Mcl1-Bid inh)
CCOc1ccc(/C=N/NC(=O)c2cc(-c3ccco3)nc3ccccc23)cc1	none
COC(=O)c1sc(N2C(=O)c3oc4ccccc4c(=O)c3C2c2cccc(O)c2)nc1C (stereo unspecified)	Mcl1-Bid inh 58 (no result: Bim-Mcl-1)
COc1ccccc1-n1c(SCc2cc(=O)oc3cc(O)ccc23)nc2ccccc2c1=O	Mcl1-Noxa inh 66.6
CCN(CC)C(=O)CN1CCN(c2ncccn2)CC1	Mcl1-Bid inh 55.8
CCOc1ccc2c(c1)C(=O)c1cc(OCC(=O)O)ccc1-2	none (no result: Bim-Mcl-1)
O=S(=O)(Nc1nc2ccccc2nc1NCc1ccco1)c1ccc(Cl)cc1	none
O=C(NC1CC2CCC(C1)N2C(=O)NC1CCCCC1)NC12CC3CC(CC(C3)C1)C2 (stereo unspecified)	none
O=C1CCCC2=C1C(c1ccc(Br)cc1)c1c([nH]c(=S)[nH]c1=O)N2 (stereo unspecified)	Mcl1-Noxa inh 53, BCLXL inh 34
COc1ccc(/C=N/NC(=O)c2ccc(NC(=O)c3cccc([N+](=O)[O-])c3)cc2)c(OC)c1	Mcl1-Noxa inh 67
COc1ccc2c(c1)O/C(=C\c1ccco1)C2=O	none (no result: Bim-Mcl-1)
COc1ccc(CNC(=O)Cc2cccs2)cc1	none (no result: Bim-Mcl-1, Mcl1-Noxa inh, Mcl1-Bid inh)
CCCC1C2CN(C(C)C)CC=C2C(C#N)=C(N)C1(C#N)C#N (stereo unspecified)	MCL1 BIM primary 180.2, BCLXL inh 161.3, GLD-1 RNA inh 131.7
Cc1cc(NS(=O)(=O)c2ccc(NC(NC(=O)C(C(F)(F)F)C(F)(F)F)(C(F)(F)F)C(F)(F)F)cc2)no1	Mcl1-Bid inh 70.7 (no result: MCL1 BIM primary, BCLXL inh, GLD-1 RNA inh)
COc1cccc(C(=O)NN2CC(O)=C(c3nc(C)cs3)C2=N)c1	none (no result: Bim-Mcl-1)
N#C/C(=C/c1ccc(-c2cc([N+](=O)[O-])ccc2Cl)o1)C(N)=O	Mcl1-Noxa inh 69.5, Mcl1-Bid inh 56.6 (no result: Bim-Mcl-1)
Cc1c(Cc2ccccc2)sc(NC(=O)/C=C/c2cccc3ccccc23)c1C(N)=O	Mcl1-Noxa inh 59
CCOC(=O)/C=C(\C)Sc1cc(O)c2ccccc2c1O	Mcl1-Noxa inh 88 (no result: Bim-Mcl-1, MCL1 BIM primary, BCLXL inh, GLD-1 RNA inh)
COc1ccc(C(=O)COC(=O)c2cccs2)cc1	none (no result: Bim-Mcl-1, Mcl1-Noxa inh, MCL1 BIM primary, BCLXL inh, Mcl1-Bid inh)
c1ccc(-c2cc(-c3nnc4n3N=C(c3ccc5ccccc5c3)CS4)[nH]n2)cc1	Mcl1-Bid inh 57.6
Cc1ccc(NC(=O)CNCCCN2CCOCC2)cc1S(=O)(=O)N1CCCCC1	Mcl1-Bid inh 51.4 (no result: Bim-Mcl-1)
CC(C)CCNC(=O)CCc1nnc2ccc(N3CCC(C)CC3)nn12	none (no result: Bim-Mcl-1, Mcl1-Noxa inh, Mcl1-Bid inh)
COc1ccc(NN=Nc2nc3c([nH]2)c(=O)n(C)c(=O)n3C)cc1	Mcl1-Noxa inh 67.4 (no result: Bim-Mcl-1)
Cc1cc(C2C(C#N)=C(N)OC3=C2C(=O)CCC3)c(C)s1 (stereo unspecified)	none
O=C(NC(=S)Nc1ccc(S(=O)(=O)Nc2nccs2)cc1)C1CC1	none (no result: Bim-Mcl-1)
CC(C)COc1ccc(C(=O)Nc2ccc(SC(F)F)cc2)cc1	none
COc1cccc(-c2csc(N3CCN(C(=S)Nc4cccc(Cl)c4)CC3)n2)c1	Mcl1-Bid inh 88.6
Cc1ccc2[nH]c(=O)c(CN(Cc3cccnc3)Cc3nnnn3CC3CCCO3)cc2c1 (stereo unspecified)	none (no result: Bim-Mcl-1)
O=C(Nc1cccc(N2CCCC2)c1)c1cccs1	Mcl1-Noxa inh 51
CCOc1ccc(C(Nc2cccnc2)c2cc(Cl)c3cccnc3c2O)cc1 (stereo unspecified)	Mcl1-Noxa inh 96, Mcl1-Bid inh 95
C=CCOC(=O)/C=C/C(=O)NC(N)=O	Mcl1-Bid inh 75.4 (no result: Bim-Mcl-1)
COc1cc([N+](=O)[O-])ccc1NC(=O)COC(=O)c1ccc(NC(N)=O)cc1	Mcl1-Noxa inh 72.3, Mcl1-Bid inh 61.2 (no result: Bim-Mcl-1)
C=CCN1c2ccccc2[C@]23C[C@@H](C(=O)OC)N(C(=O)c4cccs4)C2=NC(C(=O)OC)=C(C(=O)OC)[C@H]13	none (no result: Bim-Mcl-1)
CCCC(=O)OCCNc1cc(Sc2nccn2C)c2nonc2c1[N+](=O)[O-]	none
Cc1cccc(C(=O)N2CCC(c3nc(-c4ccc(S(=O)(=O)N5CCOCC5)cc4)no3)CC2)c1	Bim-Mcl-1 47.0 (no result: Mcl1-Noxa inh, Mcl1-Bid inh)
O=c1cc(-c2ccccc2Cl)oc2c(NS(=O)(=O)c3cc(Cl)cc(Cl)c3O)ccc(O)c12	Mcl1-Noxa inh 110.2, Mcl1-Bid inh 70.2
O=C(O)c1cc(-c2ccc(/C=C3/SC(=S)N(Cc4ccccc4)C3=O)o2)ccc1Cl	Mcl1-Noxa inh 85, Mcl1-Bid inh 101 (no result: MCL1 BIM primary, BCLXL inh, GLD-1 RNA inh)
CCc1nc(N)c(C#N)c(-c2ccc(OC)c(OC)c2)c1C	none
COc1ccccc1NC(=O)c1ccccc1NS(C)(=O)=O	none
COc1ccccc1/C=N/N1C(=O)c2cccc3cccc(c23)C1=O	BCLXL inh 43.4
CCOCCCNC(=S)NC1CC2CCC(C1)N2Cc1ccccc1 (stereo unspecified)	none
Cc1cc(OCCCN2CCCC2)ccc1Cl	none (no result: Bim-Mcl-1, Mcl1-Noxa inh, Mcl1-Bid inh)
COc1ccc(CCNc2ncnc3cc(OC)c(OC)cc23)cc1OC	none (no result: MCL1 BIM primary, BCLXL inh, GLD-1 RNA inh)

Screens deposited in PubChem BioAssay by several laboratories.
